# Assay results taken from PubChem BioAssay (NCATS).
# Results filed as inconclusive are left out. A number with no mark means an inactive call. The source made the active and inactive calls. The call rests on the fitted dose curve; in most records, active means well fitted inhibition curve with a large enough effect; inconclusive means small, poorly fitted or top-dose-only effect; inactive means flat fitted curve, though single readings scatter.
# Target: Glutathione peroxidase 1 (Homo sapiens) (UniProt P07203)
# Test: Primary qHTS Assay for Inhibitors of Recombinant Selenoprotein Glutathione Peroxidase 1 (GPX1) (AID 1845191); further: nearly all actives have a fitted effect of over 65% in size
# Conditions: recombinant GPX1, GR-coupled NADPH fluorescence, 15 min; series mostly up to 48.8 µM; activity, negative = inhibition: at the top concentration
# Procedure, shortened: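 NADPH consumption tracked by fluorescence at 340/450 nm between t=0 and t=15 min, room temperature. Final mix: 10 nM GPX1, 100 nM glutathione reductase, 1 mM GSH, 0.5 mM NADPH, 0.5 mM cumene hydroperoxide, 0.01% BSA; 30 min compound–enzyme preincubation.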
# On the % scale 0 is the no-effect control and ±100 the full control effect; potency means the concentration at half of the fitted maximal effect.
# Glutathione peroxidase 1 (Homo sapiens), sequence (P07203 whole entry, looked up): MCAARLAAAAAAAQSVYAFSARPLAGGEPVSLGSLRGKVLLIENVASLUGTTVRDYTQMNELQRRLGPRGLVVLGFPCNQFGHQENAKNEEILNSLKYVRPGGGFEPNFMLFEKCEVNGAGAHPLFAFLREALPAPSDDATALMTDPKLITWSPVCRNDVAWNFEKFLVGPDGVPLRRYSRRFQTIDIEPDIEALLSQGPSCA
SMILES,"activity, negative = inhibition [%]",outcome,Potency
CCC[C@H](N[C@@H](C)C(=O)N1[C@H](C(=O)O)C[C@@H]2CCCC[C@@H]21)C(=O)OCC,-9.1,–,–
O=C1NC(c2ccccc2)(c2ccccc2)C(=O)N1COP(=O)(O)O,-12.6,–,–
N#CSCC(=O)O,-15.8,–,–
CNC(=O)c1c(I)c(NC(C)=O)c(I)c(C(=O)O)c1I,-8.31,–,–
CC(C)Cc1ccc(C(C)C(=O)OCc2ccccn2)cc1 (centres undefined),–,inactive,–
CC1(C)S[C@@H]2[C@H](NC(=O)C(c3ccccc3)S(=O)(=O)O)C(=O)N2[C@H]1C(=O)O (some centres undefined),–,inactive,–
CN(C(=O)C(Cl)Cl)c1ccc(OC(=O)c2ccco2)cc1,2.41,–,–
Nc1ccc2cc3ccc(N)cc3nc2c1,–,inactive,–
CCCCC(CC)CNC(=O)CC(C)OC(=O)CCC(=O)O (centres undefined),-1.93,–,–
CC(C)C(=O)OCc1cccc(OC(=O)[C@@H]2N3C(=O)[C@@H](NC(=O)Cc4ccccc4)[C@H]3SC2(C)C)c1,-36.3,–,–
CC(=O)N(c1onc(C)c1C)S(=O)(=O)c1ccc(N)cc1,-14.7,–,–
CN1CC(=O)N2[C@H](c3ccc4c(c3)OCO4)c3[nH]c4ccccc4c3C[C@@H]2C1=O,–,–,inactive
C/C(=N\O)[C@@H](C)NCC(C)(C)CN[C@H](C)/C(C)=N/O,–,inactive,–
C/C(=C1\CCOC(=O)S1)N(C=O)Cc1cnc(C)nc1N,–,inactive,–
O=C(OCC(COC(=O)c1cccnc1)(COC(=O)c1cccnc1)COC(=O)c1cccnc1)c1cccnc1,2.18,–,–
CCCc1c2oc(C(=O)O)cc(=O)c2cc2c(=O)cc(C(=O)O)n(CC)c12,-14.2,–,–
O=C(Nc1ccc(Cl)cc1)Nc1ccc(Cl)c(C(F)(F)F)c1,-14.3,–,–
C[N+](C)(CCOc1ccccc1)Cc1cccs1,–,inactive,–
CCOC(=O)OCC/C(SC(=O)OCC)=C(\C)N(C=O)Cc1cnc(C)nc1N,-13.6,–,–
CO[C@@]1(NC(=O)CSC[C@@H](N)C(=O)O)C(=O)N2C(C(=O)O)=C(CSc3nnnn3C)CS[C@@H]21,–,–,22.7 µM (active)
Cc1cc(O)c2c(O)c3c(O)cccc3cc2c1,-18.9,–,–
CCN1CCN(C(=O)N[C@@H](C(=O)N[C@@H]2C(=O)N3[C@@H]2SC(C)(C)[C@H]3C(=O)O)c2ccccc2)C(=O)C1=O,–,inactive,–
Oc1ccc(CCNCCCCCCNCCc2ccccc2)cc1O,-12.5,–,–
COC(=O)[C@H]1[C@H]2C[C@@H]3c4[nH]c5cc(OC)ccc5c4CCN3C[C@H]2C[C@@H](OC(=O)/C=C/c2ccc(O)c(OC)c2)[C@@H]1OC,1.11,–,–
